# Screening data as filed in PubChem.
# This excerpt belongs to a sample that is enriched for hits.
# RMI-FANCM inh = disruptors of RMI1/RMI2 association with MM2 peptide – biochemical, fluorescence polarization, human, primary screen | RMI core complex with F-MM2 peptide; stronger effect = lower value | hit rate 0.58% among 70,000 | FP signal (polarization) at 33 µM | RMI core complex (RMI1/RMI2) binding to FANCM MM2 peptide, human; in the data active = FP signal below about 40
# Active calls of the source: *.
SMILES,RMI-FANCM inh
c1ccc2c(c1)Nc1nc3ccccc3nc1N2,-3*
COc1ccc(-c2c(C#N)c(N)nc3c2CN(C)CC3)c(OC)c1OC,-4*
Cc1ccc(C)c(OCC(=O)N2CCC(C)CC2)c1,67
Cc1ccc(-c2nc3c(c(SCC(=O)Nc4cccc(C(=O)O)c4)n2)Cc2ccccc2O3)cc1,53
O=C(CCc1csc2nc(-c3ccccc3)cn12)NC1CC1,62
Fc1cc2[nH]cnc2cc1Cl,62
COc1cc(C(=O)O/N=C\c2ccccc2OC(F)(F)F)cc(OC)c1OC,50
C#CCSc1nc(-c2ccc(C(F)(F)F)cc2)nc(C)c1C(C)=O,52
O=C1c2cccc3cc([N+](=O)[O-])cc(c23)C(=O)N1CCc1ccccn1,45
O=C(CCC1=NS(=O)(=O)c2ccc(C(F)(F)F)cc2N1)N1CCN(c2ccccc2F)CC1,61
O=C(NCCCn1nc(-c2ccc(F)cc2)ccc1=O)Nc1cc(Cl)ccc1Cl,67
CCCCNc1nc2ccccc2nc1NS(=O)(=O)c1cccc2nsnc12,63
O=C(CSc1nccn1-c1ccc([N+](=O)[O-])cc1)Nc1ccc(Cl)c(Cl)c1,59
Cc1ccc(C)c(S(=O)(=O)Nc2ccc3c(c2)N(C)C(=O)C(C)(C)CO3)c1,64
O=C(Cc1csc(NC(=O)c2ccc(=O)[nH]c2)n1)NCC1CCCO1 (stereo not given),63
CC(C1CC1)N(C(=O)CCC(=O)O)c1ccccc1 (stereo not given),56
NC[C@@H]1O[C@H](O[C@@H]2[C@@H](CO)OC(O[C@@H]3[C@@H](O)[C@H](N)C[C@H](N)[C@H]3O[C@H]3O[C@H](CO)[C@@H](O)[C@H](O)[C@H]3N)[C@@H]2O)[C@H](N)[C@@H](O)[C@@H]1O (stereo not given in full),58
Cc1cc2cc(CNC(=O)c3ccccc3Br)ccc2n1C,55
COCCN1CCCc2ccc(NS(=O)(=O)c3ccc(F)cc3F)cc21,18*
CCCN1CCCc2cc(CCNC(=O)c3cccc(OC)c3OC)ccc21,65
CN1C(=O)c2cccc(N)c2C1=O,-41*
CC1CCN(C(=O)N2CCN(S(=O)(=O)N(C)C)CC2)CC1,63
C=CCN1C(=O)C(C)(C)COc2ccc(NS(=O)(=O)c3ccc(C)c(Cl)c3)cc21,68
NC(=O)Cn1c(=O)c2ccccc2c2ccccc2c1=O,64
CC(=O)Nc1ccc(OCCCNC(=O)c2c(-c3ccccc3)noc2C)cc1,63
SMILES,RMI-FANCM inh
C=Cc1ccc(CSc2nccn3nc(-c4ccc(OC)cc4)cc23)cc1,70
O=C(c1ccc(F)cc1)C1CCN(C(=O)c2ccc(-c3cccs3)s2)CC1,62
COCCCNC(=S)N/N=C\c1cccn1-c1ccc(C(F)(F)F)cc1,59
COc1ccc(NC(=O)Cn2c(C)cc(C)c(-c3nc(-c4ccccc4)no3)c2=O)cc1OC,67
COc1ccc(N2CCN(C(=O)c3ccc4nccnc4c3)CC2)cc1,65
CC1(C)OC2OC(C(=O)N3CCOCC3)C3OC(C)(C)OC3C2O1 (stereo not given),59
CC(C)N1CCc2c(sc(NC(=O)c3ccn(C)n3)c2C(N)=O)C1,74
COc1ccc2nc(C#N)sc2c1,68
Cc1onc(-c2ccccc2Cl)c1C(=O)Nc1ccc2c(c1)OCC(C)(C)C(=O)N2,66
CN(/N=C\c1cc(Cl)cc(Cl)c1O)c1ccc([N+](=O)[O-])cn1,44
COc1cn(CC(=O)Nc2cccc3ccccc23)c(CN2CCN(c3ccc(F)cc3)CC2)cc1=O,35*
O=C(Cc1cccs1)NCc1ccc2[nH]c3c(c2c1)CCCC3,-1*
NC(=O)c1ccsc1NC(=O)c1cc(-c2ccccc2)nc2ccccc12,61
CN(CC(=O)N1CCN(c2ccccc2)CC1)S(=O)(=O)c1cccc2cnccc12,52
COc1cc(C(=O)NCCn2ncccc2=O)cc(OC)c1OC,64
COC(=O)C1=C(C)NC(C)=C(C(=O)OC(C)C)C1c1cccc2nonc12 (stereo not given),58
CC(=O)N1CCc2ccc(NC(=O)c3c(-c4ccccc4Cl)noc3C)cc21,66
O=S1(=O)CCC(NC(=S)Nc2cccc(Br)c2)C1 (stereo not given),62
C=CC1=C(C(=O)O)N2C(=O)[C@@H](NC(=O)C(=NO)c3csc(N)n3)[C@H]2SC1,34*
O=C(CCc1nc2sc3c(c2c(=O)[nH]1)CCCCC3)N1CCN(c2ccccc2F)CC1,66
COc1ccccc1NC(=O)C(=O)NCCN1CCOC(c2ccccc2)C1 (stereo not given),72
O=C(NC(=S)NC1CCSC1=O)c1ccc(Br)o1 (stereo not given),61
CN1CCN(C(c2ccccc2)c2ccccc2)CC1,69
N#CCCSc1ccccc1N=Cc1cc(Cl)cc(Cl)c1O,33*
COc1cc(O)c2c(=O)c(-c3ccc(O)cc3)coc2c1,51
SMILES,RMI-FANCM inh
N#Cc1ccc(Cl)nn1,65
COC(=O)c1sccc1N/C=C(\C#N)C(=O)c1cccc(CSc2ccc(Cl)cc2)c1,7*
CCN1CCC[C@H]1CNC(=O)c1c(OC)ccc(Br)c1OC,59
COc1cn(CC(=O)Nc2ccc(Br)cc2)c(CN2CCC(C)CC2)cc1=O,57
Clc1ccc(OCCn2c(CN3CCOCC3)nc3ccccc32)cc1,64
Cc1ccc(C(=O)NNC(=O)c2c(-n3c(C)ccc3C)sc3c2CCCC3)cc1,75
CC(C)N1CCc2c(sc(NC(=O)Cc3ccc(F)cc3)c2-c2nc3ccccc3s2)C1,500
CN(C)c1ccc(C2=CC(C3CC3)=C(C#N)C(=C(C#N)C#N)N2)cc1,31*
Cc1ccc(CNC(=O)CCCn2nc(-c3ccco3)ccc2=O)cc1,67
N#Cc1c(N)nc2c(c1-c1ccc(Cl)cc1)CCCC2,54
CC(=O)N1CCc2c(sc(NC(=O)CCSc3ccc(C)cc3)c2C(N)=O)C1,56
CCCN1CCCc2cc(CCNC(=O)C(=O)Nc3ccccc3OCC)ccc21,163
CCC(=O)O[C@H]1[C@H](O[C@@H]2[C@@H](C)[C@H](O[C@H]3C[C@@](C)(OC)[C@@H](O)[C@H](C)O3)[C@@H](C)C(=O)O[C@H](CC)[C@@](C)(O)[C@H](O)[C@@H](C)C(=O)[C@H](C)C[C@@]2(C)O)O[C@H](C)C[C@@H]1N(C)C,62
O=C(c1cc(Cl)ccc1Cl)N1CCN(c2ccc3nnc(C4CC4)n3n2)CC1,62
Cn1c(=NC(=O)c2cccc(Cl)c2)sc2cccc(F)c21,61
Nn1c(SCC(=O)Nc2ccc(F)c(Cl)c2)nnc1-c1ccncc1,52
Cc1cc(Cl)ccc1NC(=O)/C(C#N)=C/N(C)C,55
N#Cc1c(-c2ccco2)c2c([nH]c1=O)-c1ccccc1OC2,-3*
CCOC(=O)N1CCc2c(sc(NC(=O)CCS(=O)(=O)c3ccccc3)c2C(N)=O)C1,69
C=CCN1C(=O)C(C)(C)COc2cc(NC(=O)Cc3ccc(F)cc3)ccc21,68
O=C1NC(=Nc2ccccc2)S/C1=C/C=C/c1ccco1,27*
Cc1nc2ccccc2c(=O)n1-c1cccc(NS(=O)(=O)c2cccc([N+](=O)[O-])c2)c1,54
COc1cccc(-c2cc(COC(=O)c3cc4ccccc4oc3=O)no2)c1,54
CCn1cccc(-c2nnc(SCC(=O)Nc3nc(C)cs3)n2C)c1=O,61
CCCN1CCCc2cc(CCNS(C)(=O)=O)ccc21,24*
SMILES,RMI-FANCM inh
COc1ccc(N2CC(NC(=O)Nc3cc(C)on3)CC2=O)cc1 (stereo not given),58
O=C1c2ccccc2C(=O)N1c1ccc(S(=O)(=O)Nc2ccc(F)cc2)cc1,60
O=C(Cn1c(-c2ccncc2)nc2ccccc21)NCc1ccccc1,63
COc1cc(C(=O)Oc2c(Cl)cc(Cl)cc2C=Nc2cc(C)c(C)cc2C)cc(OC)c1OC,97
CN1CCN(C2=NC(=O)/C(=C\c3ccc(-c4ccccc4[N+](=O)[O-])o3)S2)CC1,39
Cc1c(C(=O)N2CCN(C3c4ccccc4-c4ccccc43)CC2)cnn1-c1ccccc1,61
